Common to all, as to experiment: NCI-60 one-dose screen, 48 h (100 = growth as untreated, 0 = no growth, -100 = all killed)
Holding throughout (details): 10 µM unless noted

Test [1] deals with T-47D breast.
Test [2] relates to BT-549 breast.
In test [3] the test system is MDA-MB-435 melanoma.
In test [4] the test system is SW-620 colon.
The subject of test [5] is MCF7 breast.
For test [6], the system named is HCC-2998 colon.
Test [7] has as its system KM12 colon.
In test [8] the test system is MDA-MB-468 breast.
For test [9], the system named is HCT-116 colon.

From PubChem BioAssay (NCI) come the findings set out here.

About 83,000 compounds went through this panel and 20% of them were active in at least one assay; those are over-represented in the sample as a whole.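 96-well plates, one dose, 48 hours. Percent growth reported; active if below 10.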 Values without a mark were called inactive. The source made the active and inactive calls.

As to `Fc1ccc(Nc2nnc(-c3c[nH]c4ccccc34)o2)cc1`, the growth in test [1] was 47.2%; in test [2] it was 67.3%; in test [3], 89.8%; in test [4], 100%; in test [5], 49.9%; in [6], 98.5%. The growth was 64.4% in [7] and 32.6% in test [8].
On to `COc1ccc(N=Nc2c(N)nn3c(-c4ccc(F)cc4)ccnc23)cc1`, for which the growth is 61.1% in test [1]; 96.4% in test [2]; 56.2% in test [3]; 44.5% in test [4]; 55.4% in test [5]; 71.4% in [9]. The values for the growth in [7] and in [8] were 86.2% and 44.2%, respectively.
Regarding `COc1nc(N)ncc1-c1ccc2ncnc(N3CCc4cc(F)c(Cl)cc43)c2c1`, the growth in [1] is -46.3% (active); in [2], 19.9%; in [3] it was 68.2%; in [4], 34.3%; in [5], 29.8%; in test [6], 12.2%. Moreover, in test [7], the growth is 70%.
For `FC(F)(F)c1cc2c(Cl)ncnc2n1CCN1CCCCC1`, the growth in test [1] is 70.5%; in test [2], -3.05% (active); in [3], 56%; in [4], 34%; in [5] it was 52.1%; in test [6], -75.1% (active). For the same molecule, the growth in [7] is 93.9%; in test [8], -10.6% (active).
In the case of `Cc1nn(-c2ccccc2)c2nc(C)n(CC(=O)N/N=C/c3ccccc3O)c(=O)c12`, the growth in [1] was 16.1%; in [2] it was 37.2%; in [3], 34.7%; in test [4] it was 18.9%; in test [5] it was 7.8% (active); in test [6], 27.4%. The growth in [7] is 31%; in test [8], -23.3% (active).
Turning to `CCCCCCCCCc1ccc(C(=O)Nc2cc(C)ccc2C(=O)OC)cc1`, the growth was 99.1% in test [1]; 129% in test [2]; 105% in test [3]; 99.7% in test [4]; 91.2% in test [5]; 122% in test [6]. The growth in test [7] is 105%; in test [8] it was 118%.
As for `COC(=O)c1cc(C(=O)C(Br)Br)n2c1ccc1c3ccccc3ccc12`, the growth in test [1] is 1.99% (active); in test [3], 79%; in test [4], 45.2%; in test [5], 5.77% (active); in test [9], 49.6%; in test [6], 43.5%. Further, the growth in [7] was 39.7%; in test [8], -8.15% (active).
With `COC(=O)c1cc(C(=O)CBr)n2c1ccc1c3ccccc3ccc12`, the growth in test [1] was 57.7%; in test [3], 74.9%; in [4], 55.4%; in test [5] it was 6.75% (active); in test [9], 35.6%; in [6], 62.5%. For the same molecule, the growth was 84% in test [7] and 48.8% in test [8].
Consider `Fc1ccc(N2CC(Cn3c(C(F)(F)F)cc4c(Cl)ncnc43)C2)c(F)c1`, for which the growth in [1] was 56.8%; in [2], -84.5% (active); in test [3] it was 15.9%; in [4], -79.6% (active); in test [5], 57.7%; in test [6], -91.4% (active). The growth in [7] was 99.5%; in [8] it was -50.5% (active).
`Oc1ccc(F)c(Nc2nc(SCCN3CCOCC3)nc3c2cnn3CC(Cl)c2ccc(Br)cc2)c1` (stereo unspecified): the growth was -6.68% (active) in [1]; 17.8% in test [3]; 29.3% in [4]; 7.39% (active) in [5]; 14.9% in [9]; 15.8% in [6]. The growth is 11% in test [7] and -20.5% (active) in test [8].
For `O=C(Cn1c(-c2ccccc2)nc2ccccc21)N=Nc1c(O)[nH]c2ccc(Br)cc12`, the growth in test [1] was -59.4% (active); in test [2], -53.7% (active); in test [3], -32.3% (active); in test [4] it was 11.9%; in test [5], -18.6% (active); in test [6], 0.134% (active). In addition, the values for the growth in test [7] and in test [8] were 15% and -53.4% (active), respectively.
As for `O=C1Nc2cc(-c3ccc(NS(=O)(=O)c4ccc(F)c(Cl)c4)cc3)ccc2/C1=C/c1ccc[nH]1`, the growth in [1] was 14.7%; in [2], 19.7%; in test [3], 55.1%; in test [4], 33.9%; in test [9], 12%; in test [6], 17.1%. For the same molecule, the growth in test [7] was 13.6%.
Take `Oc1ccc(Cl)c(Nc2ncnc3c2cnn3CC(Cl)c2ccc(Br)cc2)c1` (stereo unspecified): the growth was 32.9% in [1]; 57.7% in [3]; 67.1% in test [4]; 49.7% in [5]; 40.8% in [9]; 98.3% in [6]. Moreover, the growth in test [7] was 85.9%.
For the molecule `O=C1Nc2ccccc2/C1=C\c1ccc(OCC(=O)c2ccc(Br)cc2)cc1`, the growth in [1] is 46.9%; in test [2], 56.6%; in test [3] it was 70.5%; in test [4], 78.1%; in test [5], 27.4%; in [6], 85.1%. The figures for the growth in test [7] and in test [8] were 77.3% and 52.4%, respectively.
In the case of `Fc1ccc(F)c(CNc2nc(SCCN3CCOCC3)nc3c2cnn3CC(Cl)c2ccc(Br)cc2)c1` (stereo unspecified), the growth in test [1] was 10.8%; in [3] it was -13.3% (active); in test [4], -3.05% (active); in [5], 2.55% (active); in [9], 16.8%; in test [6], 24.7%. Moreover, the growth in test [7] is 4.2% (active).
